± gives the standard deviation of the averaged measurements. Whole data set: some 33,000 sequences, median “E-score (rank enrichment, -0.5 to 0.5)” near -0.0043, cut for the highest 2% near 0.24. This excerpt belongs to a sample that is enriched for the highest values.
The sequences below were run on 2Sp-muMax20 (muMax20 with two 2,6-bis(methyl)pyridine Cys staples) (assay: PBM 8-mer E-score (E-score (rank enrichment, -0.5 to 0.5)); higher = stronger preferential binding).
Description: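 Protein binding microarray (universal PBM chip covering all 10-mers in fixed probe flanks) with chemically synthesized human Max(13-93) bHLH-LZ analogs (not full-length Max) bearing noncanonical residues (hArg, Tha, Aib, Nle at 65) and aromatic Cys staples. Read-out per 8-mer (and its reverse complement): E-score (rank-based enrichment, -0.5 to 0.5) and Z-score of median probe intensity.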

Sequence	PBM 8-mer E-score
ATTGCGCA	0.124 ± 0.033
AAACTCGT	-0.0113 ± 0.038
AACAATTA	0.246 ± 0.078
AAGTACTT	0.109 ± 0.032
ATGCTTGG	0.102 ± 0.0062
GTATCATA	0.255 ± 0.024
ACGTCCCG	-0.326 ± 0.046
GTACCATA	-0.00352 ± 0.14
ACGCGCGT	0.397 ± 0.0075
ATAAGGGA	0.102 ± 0.04
AACACGCG	0.213 ± 0.0048
CGTTATGC	0.177 ± 0.027
AAATTGAT	0.113 ± 0.046
CTATAGTC	0.0602 ± 0.045
AACTATTG	0.24 ± 0.051
ATTAACAA	0.161 ± 0.042
TCGTGAAA	-0.115 ± 0.084
CCCGTGGC	-0.328 ± 0.013
ATGGTCAG	0.122 ± 0.043
GAATATTC	0.189 ± 0.064
AGTGCATG	0.0577 ± 0.061
AATCAACC	0.157 ± 0.047
AGTAGGGG	0.24 ± 0.072
CATAAAAA	0.17 ± 0.062
AATCTCAC	-0.00554 ± 0.028

Sequence	PBM 8-mer E-score
CTACGTAA	0.0719 ± 0.058
AATATCAC	0.189 ± 0.038
ACCTGCCA	-0.188 ± 0.047
CATTGTCA	-0.0464 ± 0.016
ATGCGTAA	0.238 ± 0.025
AACGTGGG	0.1 ± 0.047
ATCATGTA	0.113 ± 0.059
CAACGCCG	-0.168 ± 0.12
TTCCCCAA	0.173 ± 0.06
CCAATGGG	-0.162 ± 0.09
ATCAATCG	0.16 ± 0.038
CTTACTAC	0.122 ± 0.0036
CACGTGCC	0.405 ± 0.0045
AGATGGGC	-0.0126 ± 0.1
CTGGGTCA	-0.0254 ± 0.017
GTAGTATA	0.236 ± 0.045
GCATATTA	0.153 ± 0.0097
AATCAGGA	0.0255 ± 0.037
ATTAATTA	0.312 ± 0.065
CCTATTAA	0.154 ± 0.024
AATGTATC	0.151 ± 0.022
TAGACATA	0.0769 ± 0.014
ATTAGAAA	-0.0714 ± 0.083
CGTATGCC	-0.0525 ± 0.034
ACGTGTAC	0.132 ± 0.017

Sequence	PBM 8-mer E-score
ATCTACTG	0.0117 ± 0.033
CGCACGCC	-0.0203 ± 0.1
AGACATAC	-0.0281 ± 0.088
ACAGGCCC	-0.0606 ± 0.0054
GAACGTAC	-0.045 ± 0.0085
ATTGTATG	0.135 ± 0.036
CCTATAAA	-0.143 ± 0.042
ATACACCC	-0.00554 ± 0.027
CCGCCCCC	-0.261 ± 0.11
AATCAACA	0.262 ± 0.024
ACTTCACA	0.00636 ± 0.061
ATTTGTTA	0.228 ± 0.064
AGTTGAAA	-0.0343 ± 0.15
CCTCAAAG	-0.168 ± 0.0062
AATAATGG	0.126 ± 0.043
CTATTCAG	0.00673 ± 0.056
AAAAAGCA	0.206 ± 0.014
ATTGAAGA	0.237 ± 0.023
AAGCTGTA	0.168 ± 0.027
AAAATTAA	0.126 ± 0.057
ATTGTATC	0.254 ± 0.043
GTTCTACA	0.0307 ± 0.072
CAAACGGC	-0.18938 ± 4.9e-05
AAAACATT	0.0666 ± 0.088
ATGTCATA	0.189 ± 0.012

Sequence	PBM 8-mer E-score
ATACATAC	0.0484 ± 0.023
AAGGGGCT	0.271 ± 0.019
GACGCGCC	-0.0693 ± 0.078
AAAAGCTA	0.141 ± 0.049
AACGTGTC	0.0326 ± 0.036
ATATTGCC	0.238 ± 0.0041
AGCGTGAC	0.0983 ± 0.058
AATATAGT	0.152 ± 0.037
CTTGATTA	0.0552 ± 0.1
CCATATCA	0.114 ± 0.071
CTTAAGTC	-0.0675 ± 0.033
GTGTGATA	0.15 ± 0.061
CTCATGTA	0.0793 ± 0.033
CCACACTA	0.261 ± 0.026
AAGACCCC	0.0259 ± 0.047
ACTAAGCT	-0.0864 ± 0.087
AACTGTAT	0.104 ± 0.043
CTACAGTA	0.136 ± 0.017
ATTCCAGA	0.0163 ± 0.071
CAGATATA	0.0905 ± 0.056
CCAATCCA	0.00702 ± 0.16
AACGTGTA	0.0544 ± 0.12
CTAACATC	0.0136 ± 0.022
CGCCCCAC	0.303 ± 0.0035
ACCCACGT	0.284 ± 0.0034

Sequence	PBM 8-mer E-score
ATCTCTGA	-0.0124 ± 0.14
GACCGACA	-0.18 ± 0.052
ACACGCGA	0.211 ± 0.037
AGACTCAA	-0.111 ± 0.022
CCACAACA	-0.0195 ± 0.008
AGCGTGTA	0.1194 ± 0.0008
TACCAACA	0.163 ± 0.027
ACACTTCG	-0.0252 ± 0.098
GATATTAC	0.178 ± 0.026
AAATACGC	0.236 ± 0.058
ATTTTATA	0.264 ± 0.03
CTATCTTC	0.0745 ± 0.024
ACTACACG	0.134 ± 0.1
GCTTAGTA	0.0418 ± 0.019
CGAATGCG	0.0188 ± 0.013
ATCTACTC	-0.0118 ± 0.032
CGGACAAA	-0.0707 ± 0.0079
ACGCCCTA	-0.000715 ± 0.088
GAATACGC	0.0401 ± 0.069
AGGCTAGA	-0.144 ± 0.033
TGATAAAA	0.145 ± 0.017
GTAATTAA	0.123 ± 0.033
CTCTCAGA	-0.148 ± 0.12
AATATGGA	0.104 ± 0.011
CACACACC	-4e-05 ± 0.065

Sequence	PBM 8-mer E-score
AACGGCCC	-0.372 ± 0.037
AGGGGTTG	0.258 ± 0.045
ATATATTG	0.221 ± 0.0031
AACATGTC	0.143 ± 0.038
CCGGCAGA	-0.154 ± 0.1
ACCCCTCC	0.246 ± 0.0062
CTTCTTTA	0.245 ± 0.01
TGCCCCCA	-0.0389 ± 0.018
GATTAACA	0.174 ± 0.046
AATATATC	0.239 ± 0.051
AACAGTAC	0.0773 ± 0.0098
ACCTCACG	-0.0339 ± 0.093
AACGTGCC	0.0275 ± 0.036
AACGCGAC	0.0983 ± 0.018
CTCCCCTA	0.106 ± 0.087
CTGGTGTA	-0.00226 ± 0.005
CGCTTAAA	0.0219 ± 0.026
CTACAGCA	0.0474 ± 0.16
ATGTAAAT	0.159 ± 0.029
ACATATAC	0.158 ± 0.072
CATGTTGC	0.1 ± 0.094
GACGCGAC	-0.108 ± 0.084
CGACACTC	-0.159 ± 0.094
CTGATTCA	-0.006 ± 0.016
TATCCGCA	0.0196 ± 0.089

Sequence	PBM 8-mer E-score
GAATAGAC	0.104 ± 0.096
CCGATCGC	0.00661 ± 0.018
AGGAATGA	0.0595 ± 0.018
TGCCCCAA	0.274 ± 0.016
AAAGCTGG	0.0243 ± 0.073
ACTATAAT	0.1911 ± 0.00057
AAATATCA	0.132 ± 0.038
GGCTTGTA	0.22 ± 0.043
ATACAGTG	0.248 ± 0.065
CTGGGCGC	0.0231 ± 0.038
CCCCTGCG	-0.168 ± 0.0048
AGACAATA	0.268 ± 0.026
CCACGTGC	0.431 ± 0.00066
ACATGTAC	0.311 ± 0.0047
ATCACGGA	-0.0223 ± 0.047
CGAACATA	0.255 ± 0.034
TCCACCCA	0.00246 ± 0.039
GGAATTTA	-0.0803 ± 0.093
AACAGATA	-0.0996 ± 0.022
ACGTCGCA	-0.0865 ± 0.15
CGCGTGCC	0.0851 ± 0.061
AAAAAGCT	0.282 ± 0.011
GCCGCCCA	-0.111 ± 0.053
CACGTGGA	0.398 ± 0.033
CACGTGCA	0.419 ± 0.027

Sequence	PBM 8-mer E-score
AGCTTAGG	-0.22 ± 0.016
GGCTCAGA	-0.204 ± 0.025
AATTTATA	0.27046 ± 0.00013
ACACTATA	0.0551 ± 0.059
AACGCGCT	-0.0289 ± 0.021
ACTTGGCG	-0.143 ± 0.14
TACGTGCA	0.105 ± 0.013
AGTGTCGG	-0.166 ± 0.11
ATGTTTAC	0.243 ± 0.073
AGTAACAT	0.294 ± 0.018
TGACCTAA	0.00115 ± 0.0031
ATTATATA	0.199 ± 0.014
AAACATGT	0.287 ± 0.008
CCATGCGA	0.0984 ± 0.026
ATCCAGGC	-0.01 ± 0.042
CGACTGCG	-0.11 ± 0.012
AGTGGGGA	0.245 ± 0.011
CTCCTACA	0.0705 ± 0.028
CAGAGATC	-0.137 ± 0.014
ACACAAAA	0.172 ± 0.045
AATGGGTC	-0.00791 ± 0.0086
CAGTCTAG	-0.117 ± 0.05
GGCGGGGA	0.327 ± 0.0043
CGTAGTTC	-0.126 ± 0.036
CTGATCAA	-0.0225 ± 0.021

Sequence	PBM 8-mer E-score
GCATCCAC	0.0775 ± 0.049
ATTCGAGA	0.239 ± 0.052
CGCGCGCC	0.243 ± 0.006
TCCCCACA	0.235 ± 0.0063
ATGAGGGC	0.115 ± 0.015
CTAATATC	0.173 ± 0.038
GGGCGTCA	0.12 ± 0.063
ATTATAAA	0.263 ± 0.069
CGCAAAAA	-0.00934 ± 0.005
TCATAGCA	0.159 ± 0.02
AACTATTA	0.169 ± 0.027
AAATGTAT	0.0866 ± 0.053
ACCCACCA	0.178 ± 0.043
AGCTTTTA	0.0891 ± 0.031
ACCCCAGT	0.303 ± 0.048
CATGCGTA	0.291 ± 0.02
GATTAAGA	-0.00249 ± 0.0063
GGCGAGAC	-0.0185 ± 0.036
CTTATATA	0.166 ± 0.073
CCGGGCTA	-0.277 ± 0.0046
